Assay results published in the supplement of paper PMC9492666.
Counter-ions that a name gives are not always drawn.

tested on: HCC1937; experiment: relative cell viability, compound + erastin, vs DMSO (fraction of DMSO control); higher = less growth inhibition; settings: 72 h
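Further: viability read by CCK-8 kit in 96-well plates, part of a combination screen pairing lipid-metabolism-targeting compounds with erastin.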

Row | Structure (SMILES) | relative cell viability
1 | C/C=C/c1cc(OC)c(OC)cc1OC [alpha-Asarone] + CCOc1ccccc1-n1c(C(C)N2CCN(C(=O)COc3ccc(Cl)cc3)CC2)nc2ccccc2c1=O [erastin] | 0.594
2 | O=C(O)Cn1nnc(-c2cc(N3CCC(Oc4cc(F)ccc4Br)CC3)no2)n1 + CCOc1ccccc1-n1c(C(C)N2CCN(C(=O)COc3ccc(Cl)cc3)CC2)nc2ccccc2c1=O [erastin] | 0.529
3 | Cc1cccc(Nc2cc(Cl)nc(SCC(=O)O)n2)c1C [Pirinixic Acid] + CCOc1ccccc1-n1c(C(C)N2CCN(C(=O)COc3ccc(Cl)cc3)CC2)nc2ccccc2c1=O [erastin] | 0.602
4 | C[C@H](CCCC(C)(C)O)[C@H]1CC[C@H]2[C@@H]3CC=C4C[C@@H](O)CC[C@]4(C)[C@H]3CC[C@]12C [25-Hydroxycholesterol] + CCOc1ccccc1-n1c(C(C)N2CCN(C(=O)COc3ccc(Cl)cc3)CC2)nc2ccccc2c1=O [erastin] | 0.745
5 | COc1ccc2c(c1)c(CC(=O)O)c(C)n2C(=O)c1ccc(Cl)cc1 [Indometacin] + CCOc1ccccc1-n1c(C(C)N2CCN(C(=O)COc3ccc(Cl)cc3)CC2)nc2ccccc2c1=O [erastin] | 0.941
6 | C[C@H]1N=C(N(C)C)N=C(N)N1 [Imeglimin hydrochloride] + CCOc1ccccc1-n1c(C(C)N2CCN(C(=O)COc3ccc(Cl)cc3)CC2)nc2ccccc2c1=O [erastin] | 0.69
7 | CCOP(=O)(OCC)C(=Cc1cc(C(C)(C)C)c(O)c(C(C)(C)C)c1)P(=O)(OCC)OCC + CCOc1ccccc1-n1c(C(C)N2CCN(C(=O)COc3ccc(Cl)cc3)CC2)nc2ccccc2c1=O [erastin] | 0.534
8 | O=C(O)c1cccnc1Nc1cccc(C(F)(F)F)c1 [Niflumic acid] + CCOc1ccccc1-n1c(C(C)N2CCN(C(=O)COc3ccc(Cl)cc3)CC2)nc2ccccc2c1=O [erastin] | 0.771
9 | COc1ccc(-c2cc(=O)c3c(O)c(OC)c(OC)c(OC)c3o2)cc1OC + CCOc1ccccc1-n1c(C(C)N2CCN(C(=O)COc3ccc(Cl)cc3)CC2)nc2ccccc2c1=O [erastin] | 0.573
10 | CC(C)c1cc(C(C)C)c(CC(=O)NS(=O)(=O)Oc2c(C(C)C)cccc2C(C)C)c(C(C)C)c1 [Avasimibe] + CCOc1ccccc1-n1c(C(C)N2CCN(C(=O)COc3ccc(Cl)cc3)CC2)nc2ccccc2c1=O [erastin] | 0.508
11 | Cc1cc(C)c(S(=O)(=O)Nc2cccc(C(F)(F)F)c2)c(C)c1 + CCOc1ccccc1-n1c(C(C)N2CCN(C(=O)COc3ccc(Cl)cc3)CC2)nc2ccccc2c1=O [erastin] | 0.922
12 | CC(=O)Oc1cc(C(F)(F)F)ccc1C(=O)O [Triflusal] + CCOc1ccccc1-n1c(C(C)N2CCN(C(=O)COc3ccc(Cl)cc3)CC2)nc2ccccc2c1=O [erastin] | 0.751
13 | CN(C)C(=N)NC(=N)N [Metformin hydrochloride] + CCOc1ccccc1-n1c(C(C)N2CCN(C(=O)COc3ccc(Cl)cc3)CC2)nc2ccccc2c1=O [erastin] | 0.943
14 | Cc1cc([N+](=O)[O-])ccc1NS(=O)(=O)c1cc(Cl)ccc1Cl + CCOc1ccccc1-n1c(C(C)N2CCN(C(=O)COc3ccc(Cl)cc3)CC2)nc2ccccc2c1=O [erastin] | 0.585
15 | COC(=O)/C=C/c1cccc(N(Cc2ccc(-c3ccc(N(C)C)cc3)cc2)C(=O)C2CCCCC2)c1 [Fexaramine] + CCOc1ccccc1-n1c(C(C)N2CCN(C(=O)COc3ccc(Cl)cc3)CC2)nc2ccccc2c1=O [erastin] | 0.5
16 | C=C[C@H]1CN2CC[C@H]1C[C@@H]2[C@@H](O)c1ccnc2ccc(OC)cc12 [Quinidine sulfate] + CCOc1ccccc1-n1c(C(C)N2CCN(C(=O)COc3ccc(Cl)cc3)CC2)nc2ccccc2c1=O [erastin] | 0.7
17 | CN1CCN(c2ccc(/C=C(\C#N)c3ccccc3Br)cc2)CC1 [DG172 (dihydrochloride)] + CCOc1ccccc1-n1c(C(C)N2CCN(C(=O)COc3ccc(Cl)cc3)CC2)nc2ccccc2c1=O [erastin] | 0.672
18 | CC[C@H](C)C(=O)O[C@H]1C[C@H](O)C=C2C=C[C@H](C)[C@H](CC[C@@H](O)C[C@@H](O)CC(=O)O)[C@H]21 [Pravastatin sodium] + CCOc1ccccc1-n1c(C(C)N2CCN(C(=O)COc3ccc(Cl)cc3)CC2)nc2ccccc2c1=O [erastin] | 0.909
